For 22 molecules, activity change, negative = inhibition results are on record in PubChem BioAssay AID1259415 (National Center for Advancing Translational Sciences (NCATS), 2018).

About 18,000 (4.4%) of roughly 410,000 compounds were called active. Roughly 7% stayed inconclusive and do not appear here. The full list was thinned out, with actives kept by preference. Values without a mark were called inactive. Cut-off read from the data, not from the text of the source: active = activity change below about -60%; inconclusive = no clear call, values can overlap the other calls; inactive = above about -39%.
% is set by controls: 0 for no effect and ±100 for the full control effect.

The nature of this test: qHTS Assay for inhibitors of the human cytomegalovirus (HCMV). The following applies: HFF cells, HCMV-luciferase reporter, 72 h; at 57.5 µM; active compounds read low. The method in brief: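 Human foreskin fibroblasts infected with luciferase-reporter HCMV at MOI 1 PFU/cell, compounds at two doses. Luciferase measured 72 h post infection; normalized to buffer-only basal and Salinomycin (10uM) controls.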
For orientation: qHTS replaces the single test concentration by a dilution series.
Take `Cc1ccc(CCN2CC(C(=O)NCCc3ccccc3)CC2=O)cc1` (configuration not stated): the activity change, negative = inhibition is -5.82%.

For the molecule `C[C@H]1CN([C@@H](C)CO)C(=O)CCCn2nncc2CO[C@@H]1CN(C)C(=O)Nc1ccc(N2CCN(C)CC2)cc1`, the activity change, negative = inhibition was -20.2%. In the case of `COc1ccc(S(=O)(=O)N2CCOCC2)cc1NC(=O)CSc1cc(C)ccc1C`, the activity change, negative = inhibition is -10.1%. On to `Cc1cccc(CSc2nc3ccncc3n2CC(=O)N(C)C2CCCCC2)c1`, for which the activity change, negative = inhibition was 19.5%. As for `CCOC(=O)c1cnc2ccc(F)cc2c1Nc1ccc2c(c1)OCCO2`, the activity change, negative = inhibition was -76.3% (active). Regarding `Cc1ccc(O)c(NC(=O)c2cc(-c3ccco3)on2)c1`, the activity change, negative = inhibition was -60.7% (active). For the molecule `CC1CC(C)CN(S(=O)(=O)c2ccc(C(=O)NN3CCOCC3)cc2)C1` (configuration not stated), the activity change, negative = inhibition is -27.9%.

In the case of `CCC(=O)c1cc(F)ccc1OCC(=O)Nc1ccc2c(c1)OCCO2`, the activity change, negative = inhibition was -17.8%. As for `COc1ccccc1-c1cc(C(F)(F)F)nc(S(=O)(=O)CCCC(=O)Nc2ccc(F)cc2F)n1`, the activity change, negative = inhibition is -93% (active).

In the case of `C#Cc1cc(N2CCN(C(=O)c3ccoc3)CC2)n2nc(-c3cccc(Cl)c3)cc2n1`, the activity change, negative = inhibition was -102% (active).

With `COc1ccc(C2Sc3ccccc3NC3=C2C(=O)c2ccccc23)c(OC)c1OC` (configuration not stated), the activity change, negative = inhibition is -74.4% (active). The same measure for `Cc1cccc(N2CCN(C(=O)CCSCc3ccccc3F)CC2)c1C`: 11.2%; for `O=C(Nc1ccc(Cl)cc1)c1csc([C@@H]2O[C@H](CO)[C@H](O)[C@H](O)[C@H]2O)n1`: 16.2%; for `CN(CC(=O)Nc1cccc(C(F)(F)F)c1)S(=O)(=O)c1cccs1`: 20.2%. As to `C=Cc1ccc(Cn2c(C(=O)O)c(CNC3CCCC3)c3ccc(C)cc32)cc1`, the activity change, negative = inhibition is -2.87%. Consider `O=C(Nc1ccc(Cl)cc1)c1csc(C(O)c2cccc(C(F)(F)F)c2)n1` (configuration not stated), for which the activity change, negative = inhibition was -20.2%. As for `Cc1oc2ncnc(N3CCCCC3)c2c1C(=O)N1CCN(c2cccc(Cl)c2)CC1`, the activity change, negative = inhibition was 2.67%. In the case of `Cc1cc(OC(C)C(=O)Nc2sc3c(c2C(N)=O)CCCC3)ccc1Cl` (configuration not stated), the activity change, negative = inhibition was -5.13%.

For `CCOC(=O)[C@]12CCC=C1N(Cc1ccco1)C(=O)[C@H](CC(=O)N1CCSCC1)C2`, the activity change, negative = inhibition was -10.1%. Take `Cc1ccc(Cl)cc1N1CCN(C(=O)c2cn(C)c3ccc(S(=O)(=O)N(C)C4CCCCC4)cc3c2=O)CC1`: the activity change, negative = inhibition was 19.9%.

As for `CC(=O)Nc1ccc(S(=O)(=O)NC2(C(F)(F)F)C(=O)NC(C)=C2C#N)cc1` (configuration not stated), the activity change, negative = inhibition was -29.9%. The same measure for `COc1ccc(Sc2ccc(NC(=O)c3cccc(Cl)c3)cc2C#N)cc1`: -22.8%.
